PubChem BioAssay
Calls of active or inactive are those of the source.

Legend:
[1] = small molecules captured by biotinylated probe aFSTL3 – biochemical, small-molecule microarray, fluorescence 635/667, stem cell growth factor project, primary screen (AID 1064); details: higher = more signal;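 also: measures binding of the biotinylated anti-FSTL3 antibody to printed compounds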
[2] = binders from COS7 lysate, DM2A8 probe, primary screen, torsin A project, cell lysate, small-molecule microarray, fluorescence 635/667 (AID 1065); details: higher = more signal, COS7 lysate expressing mutant human TOR1A
[3] = small molecules captured by biotinylated probe aFGF2 – biochemical, small-molecule microarray, fluorescence 635/667, stem cell growth factor project, primary screen (AID 1067); details: higher = more signal;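 also: measures binding of biotinylated aFGF2 protein to printed compounds on slides; z-score merges feature fluorescence and signal-to-noise across triplicate slides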
[4] = small molecules captured by biotinylated probe aFGF10 – biochemical, small-molecule microarray, fluorescence 635/667, stem cell growth factor project, primary screen (AID 1071); details: higher = more signal;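 also: score merges 667 nm spot intensity and signal to noise from triplicate slides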
[5] = molecular target: Neurogenic locus notch homolog protein 2 (Homo sapiens) (UniProt Q04721); test: small molecules binding Notch2 protein – biochemical, small-molecule microarray, 635 nm fluorescence, stem cell growth factors, primary screen (AID 1073); details: higher = more signal
Chain of Neurogenic locus notch homolog protein 2 (Homo sapiens) (Q04721 whole entry, looked up, canonical isoform): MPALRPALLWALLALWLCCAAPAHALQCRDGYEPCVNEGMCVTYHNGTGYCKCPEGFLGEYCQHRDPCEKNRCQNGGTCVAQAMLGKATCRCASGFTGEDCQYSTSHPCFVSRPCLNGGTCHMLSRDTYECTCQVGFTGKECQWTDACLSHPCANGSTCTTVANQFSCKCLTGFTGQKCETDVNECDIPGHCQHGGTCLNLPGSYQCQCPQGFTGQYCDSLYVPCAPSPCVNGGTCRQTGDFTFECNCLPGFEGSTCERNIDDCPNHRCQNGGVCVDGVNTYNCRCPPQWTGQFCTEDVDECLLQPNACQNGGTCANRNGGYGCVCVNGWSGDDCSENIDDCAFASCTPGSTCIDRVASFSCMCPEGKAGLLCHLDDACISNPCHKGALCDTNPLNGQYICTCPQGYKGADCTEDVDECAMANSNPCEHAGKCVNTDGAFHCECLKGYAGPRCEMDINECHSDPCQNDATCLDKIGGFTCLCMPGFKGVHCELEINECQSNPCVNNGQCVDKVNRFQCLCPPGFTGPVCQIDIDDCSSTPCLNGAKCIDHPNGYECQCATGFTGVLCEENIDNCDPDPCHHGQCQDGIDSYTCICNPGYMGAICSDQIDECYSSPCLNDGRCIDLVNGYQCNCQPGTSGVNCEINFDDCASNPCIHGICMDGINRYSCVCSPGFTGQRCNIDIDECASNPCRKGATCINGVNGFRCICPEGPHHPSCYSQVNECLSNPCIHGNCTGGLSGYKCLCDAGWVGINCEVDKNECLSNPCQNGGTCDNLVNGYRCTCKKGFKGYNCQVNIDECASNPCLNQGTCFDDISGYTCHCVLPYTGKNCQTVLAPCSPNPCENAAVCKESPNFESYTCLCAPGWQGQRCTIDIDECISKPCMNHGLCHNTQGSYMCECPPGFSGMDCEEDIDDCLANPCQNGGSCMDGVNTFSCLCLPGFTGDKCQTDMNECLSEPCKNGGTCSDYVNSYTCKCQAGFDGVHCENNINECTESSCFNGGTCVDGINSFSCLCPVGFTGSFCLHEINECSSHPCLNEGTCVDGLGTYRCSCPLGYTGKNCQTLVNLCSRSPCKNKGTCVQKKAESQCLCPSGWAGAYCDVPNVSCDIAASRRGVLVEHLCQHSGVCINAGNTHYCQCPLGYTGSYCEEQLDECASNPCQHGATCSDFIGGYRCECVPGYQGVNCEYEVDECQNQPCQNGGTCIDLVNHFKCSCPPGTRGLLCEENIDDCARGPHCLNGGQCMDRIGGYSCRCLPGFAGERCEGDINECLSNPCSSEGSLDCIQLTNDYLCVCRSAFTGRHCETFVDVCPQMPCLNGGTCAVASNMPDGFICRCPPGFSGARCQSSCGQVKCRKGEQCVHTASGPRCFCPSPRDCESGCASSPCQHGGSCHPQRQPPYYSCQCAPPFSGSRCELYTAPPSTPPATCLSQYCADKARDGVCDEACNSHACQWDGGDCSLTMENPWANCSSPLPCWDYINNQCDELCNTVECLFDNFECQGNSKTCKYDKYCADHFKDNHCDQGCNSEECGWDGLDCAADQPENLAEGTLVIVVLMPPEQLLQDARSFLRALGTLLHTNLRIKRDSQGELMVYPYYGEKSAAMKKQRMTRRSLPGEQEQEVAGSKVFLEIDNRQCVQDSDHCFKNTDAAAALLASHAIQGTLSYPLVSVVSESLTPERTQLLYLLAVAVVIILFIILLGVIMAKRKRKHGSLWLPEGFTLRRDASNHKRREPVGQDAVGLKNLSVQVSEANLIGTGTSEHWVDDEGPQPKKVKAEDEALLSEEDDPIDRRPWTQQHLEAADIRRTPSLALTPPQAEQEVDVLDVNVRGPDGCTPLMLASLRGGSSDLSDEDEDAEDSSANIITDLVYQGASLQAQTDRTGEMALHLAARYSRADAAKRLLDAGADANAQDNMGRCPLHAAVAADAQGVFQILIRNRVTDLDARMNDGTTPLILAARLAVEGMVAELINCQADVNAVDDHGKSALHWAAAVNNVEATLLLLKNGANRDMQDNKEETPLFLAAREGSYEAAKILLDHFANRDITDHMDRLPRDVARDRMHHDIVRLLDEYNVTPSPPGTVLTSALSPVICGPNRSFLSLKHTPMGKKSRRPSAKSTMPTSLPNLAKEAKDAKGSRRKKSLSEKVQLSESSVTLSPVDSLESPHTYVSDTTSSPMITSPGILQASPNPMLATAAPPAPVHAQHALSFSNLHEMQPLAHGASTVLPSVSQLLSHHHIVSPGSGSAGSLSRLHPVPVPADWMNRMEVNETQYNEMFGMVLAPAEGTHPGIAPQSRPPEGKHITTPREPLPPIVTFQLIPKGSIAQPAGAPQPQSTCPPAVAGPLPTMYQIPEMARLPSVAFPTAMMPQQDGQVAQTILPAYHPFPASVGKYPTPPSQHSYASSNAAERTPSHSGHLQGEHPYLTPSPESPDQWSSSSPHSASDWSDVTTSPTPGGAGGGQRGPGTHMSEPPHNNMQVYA

[6] = molecular target: Pro-neuregulin-1, membrane-bound isoform (Homo sapiens) (UniProt Q02297); test: small molecules binding neuregulin-1 protein – biochemical, small-molecule microarray, fluorescence 635/667, psychiatric disease protein project, primary screen (AID 1075); details: NRG1 binding, 635 nm fluorescence, higher = more signal;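 also: score combines 667 nm spot fluorescence with signal to noise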
Chain of Pro-neuregulin-1, membrane-bound isoform (Homo sapiens) (Q02297 whole entry, looked up, the tested form may be a part, canonical isoform): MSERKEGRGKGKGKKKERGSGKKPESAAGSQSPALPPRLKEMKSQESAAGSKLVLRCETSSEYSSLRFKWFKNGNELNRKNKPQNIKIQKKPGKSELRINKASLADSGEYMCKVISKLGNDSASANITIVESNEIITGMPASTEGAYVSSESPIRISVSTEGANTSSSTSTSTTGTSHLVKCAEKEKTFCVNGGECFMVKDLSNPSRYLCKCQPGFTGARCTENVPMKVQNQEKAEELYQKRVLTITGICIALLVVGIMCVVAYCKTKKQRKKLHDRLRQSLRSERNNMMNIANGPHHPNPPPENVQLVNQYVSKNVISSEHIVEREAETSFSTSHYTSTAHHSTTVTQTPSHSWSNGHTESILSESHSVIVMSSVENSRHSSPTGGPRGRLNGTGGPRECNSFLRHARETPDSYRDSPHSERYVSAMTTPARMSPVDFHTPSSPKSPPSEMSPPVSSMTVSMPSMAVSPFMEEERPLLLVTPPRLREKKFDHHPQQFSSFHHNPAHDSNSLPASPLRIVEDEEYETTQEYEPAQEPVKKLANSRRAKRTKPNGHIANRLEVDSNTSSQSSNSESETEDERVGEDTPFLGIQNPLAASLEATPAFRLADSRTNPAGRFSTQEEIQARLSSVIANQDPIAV

[7] = test system: Neuregulin-1 EGF-like domain; test: small molecules binding NRG1 EGF domain – biochemical, small-molecule microarray, 635 nm fluorescence, primary screen (AID 1081); details: higher = more signal;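 also: binding of the protein to compounds printed on small-molecule microarray slides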
[8] = FRG1 expression reporter modulators in myotubes – cell-based, C2C12 myotubes, firefly/Renilla luciferase, luminescence, FRG1 inhibition for FSHD, primary screen (AID 1084); details: FRG1 promoter luciferase, higher = more signal, called active from +8 up or from −8 down
[9] = small molecules captured by biotinylated probe aFST – biochemical, small-molecule microarray, fluorescence 635/667, stem cell growth factor project, primary screen (AID 1086); details: higher = more signal;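 also: score merges 667 nm fluorescence with signal-to-noise of each printed compound spot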
[10] = binders of probe aHhip on microarray, primary screen, stem cell growth factor project, biochemical, small-molecule microarray, fluorescence 635/667 (AID 1087); details: higher = more signal;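 also: score merges spot fluorescence at 667nm with spot signal to noise ratio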

| SMILES | composite z-score [1] | composite z-score [2] | composite z-score [3] | composite z-score [4] | composite z-score [5] | composite z-score [6] | composite z-score [7] | z-score [8] | composite z-score [9] | composite z-score [10] |
| --- | --- | --- | --- | --- | --- | --- | --- | --- | --- | --- |
| Cc1ccc(S[C@]2(C(=O)NC(C)C)CC(=O)N(Cc3ccccc3Cl)[C@@H]2c2ccc(CO)cc2)cc1 | 0.827 | -1.59 | -0.0474 | -0.519 | -0.266 | 1.03 | 1.37 | -3.34 (inactive) | -0.519 | -0.169 |
| COC(=O)[C@@]1(Cc2ccccc2)[C@H]2c3cc(C(=O)N(C)C)n(CCn4cc([N+](=O)[O-])nc4C)c3C[C@H]2CN1C(=O)c1ccccc1 | 0.0989 | 0.227 | -0.045 | 0.861 | 1.23 | 0.204 | 1.2 | -0.0393 (inactive) | 0.928 | -0.281 |
| O=C1C2C=CC(C(O)C=Cc3ccc([N+](=O)[O-])cc3)N(Nc3ccccc3)C2C(=O)N1c1ccccc1 (stereo not given) | -0.134 | -0.0552 | 0.183 | 0.995 | 1.59 | 1.7 | 0.967 | -0.028 (inactive) | 1.22 | -0.0237 |
| COCCOC(=O)N1C(=O)[C@@]2(c3cc(C#CCCO)ccc31)[C@H](C(N)=O)[C@H]1C(=O)O[C@H](c3ccccc3)[C@H](c3ccccc3)N1[C@@H]2c1ccc(OCCO)cc1 | -0.0241 | 0.657 | -0.0202 | 0.48 | 1.43 | 1.1 | 1.17 | 0.478 (inactive) | 0.439 | -0.0994 |
| CCN(CC)c1ccc(N2CC=CC34O[C@@H]5C=CCCOC(=O)C5[C@H]3C(=O)N(CCO)[C@@H]4C2=O)cc1 (stereo not given in full) | 0.171 | -0.981 | -0.18 | -0.463 | -0.894 | -0.684 | 1.52 | -0.329 (inactive) | -0.209 | -0.137 |
| CCOC(=O)C1=CCC(c2ccccc2)N(S(=O)(=O)c2ccc([N+](=O)[O-])cc2)C1 (stereo not given) | -0.239 | -0.181 | -0.112 | 0.154 | 1.17 | -0.0979 | 0.549 | -0.877 (inactive) | 0.06 | 0.0505 |
| Cc1ccc(N2C(=O)c3ccccc3[C@](C)(C(=O)NCc3ccccc3)[C@@H]2c2ccc(CO)cc2)nc1 | 0.625 | 0.0083 | 0.0898 | -0.369 | -0.378 | 0.64 | 0.635 | 0.101 (inactive) | 0.0665 | 1.07 |
| COC(=O)[C@@]1(Cc2ccccc2)[C@H]2c3cc(C(=O)N4CCCC4)n(CCSCCO)c3C[C@H]2CN1C(=O)c1ccccc1 | 0.729 | 0.773 | 0.457 | 0.525 | 1.83 | 1.66 | 1.37 | -0.906 (inactive) | 0.894 | 0.189 |
| COC(=O)[C@@]1(Cc2ccc(F)cc2)[C@H]2c3cc(C(=O)N(C)C)n(Cc4ccc(O)c(OC)c4)c3C[C@H]2CN1C(=O)c1ccccc1 | 0.129 | 0.196 | 0.0398 | 0.531 | 1.35 | 1.26 | 0.786 | 2.98 (inactive) | 0.675 | 1.17 |
| [N-]=[N+]=NCc1ccccc1[C@H]1OC(c2ccc(OCCCO)cc2)=N[C@@]1(CCS(=O)(=O)c1ccccc1)C(=O)NCc1ccccc1 | 0.174 | 0.447 | 0.138 | 0.914 | 1.53 | 1.33 | 1.24 | -1.68 (inactive) | 0.981 | 1.05 |
| CN(C)CCCCCCNC(=O)[C@@H]1C[C@@H]2C(=O)N[C@@H](CCCCN)C(=O)N2[C@@H]1c1ccc(O)cc1 | 3.77 | 1.82 | 0.939 | 1.2 | 1.65 | 2.91 | 1.53 | 0.918 (inactive) | 3.81 | 3.69 |
| O=C1C2C=CC(C(O)c3cc(C(F)(F)F)cc(C(F)(F)F)c3)N(Nc3ccccc3F)C2C(=O)N1c1ccccc1 (stereo not given) | 0.835 | 0.554 | -0.0049 | 0.233 | 0.909 | 1.85 | 1.16 | 0.285 (inactive) | 0.967 | -0.202 |
| C=CCC(OC(C)=O)[C@@H]1[C@@H](N(Cc2cccc3ccccc23)C(=O)c2cccc3ccccc23)c2cc(OCCCO)ccc2N1C(=O)c1ccc2ccccc2c1 (stereo not given in full) | -0.232 | -0.124 | 0.365 | 0.0197 | -0.833 | -0.247 | -0.313 | -2.36 (inactive) | 0.268 | -0.132 |
| CC(C)[C@H]1NC(=O)[C@@]23C(=O)N[C@@H](Cc4ccccc4)C2[C@H](C)[C@@]2(C)O[C@H]2C3/C=C/CCC/C=C/CNC(=O)[C@H](Cc2ccccc2)NC1=O (stereo not given in full) | -0.245 | 0.719 | -0.147 | -0.0587 | 0.046 | 1.57 | 1.22 | 0.966 (inactive) | -0.419 | -0.319 |
| COc1ccc([Si](C)(C)[C@@H]2[C@@H](CCn3cc([C@H](O)c4ccccc4)nn3)O[C@]3(C(=O)N(c4ccccc4)c4ccccc43)[C@H]2C)cc1 | -0.162 | 0.297 | -0.0824 | 0.211 | 0.0701 | 0.336 | 0.75 | -0.587 (inactive) | -0.0029 | -0.122 |
| C[C@]1(C(=O)NCC(F)(F)F)c2ccccc2C(=O)N(Cc2ccccc2)[C@H]1c1ccc(CO)cc1 | 0.472 | -1.34 | -0.167 | -0.358 | -1.52 | 0.794 | 0.711 | -1.48 (inactive) | -0.0961 | -0.0003 |

| SMILES | composite z-score [1] | composite z-score [2] | composite z-score [3] | composite z-score [4] | composite z-score [5] | composite z-score [6] | composite z-score [7] | z-score [8] | composite z-score [9] | composite z-score [10] |
| --- | --- | --- | --- | --- | --- | --- | --- | --- | --- | --- |
| CCOC(=O)C1=CCN(S(=O)(=O)c2ccc(C)cc2)C1c1ccccc1 (stereo not given) | -0.0137 | 0.229 | -0.0232 | 0.535 | 1.5 | 1.44 | 1.2 | -0.158 (inactive) | 0.439 | 0.113 |
| CC(C)C[C@@H]1NC(=O)CNC(=O)[C@@]23C(=O)N[C@@H](Cc4ccccc4)C2[C@H](C)[C@@]2(C)O[C@H]2C3/C=C/C/C=C\CNC1=O (stereo not given in full) | -0.454 | 0.109 | -0.087 | 0.68 | 0.429 | 0.345 | 0.919 | 1.4 (inactive) | 0.0427 | -0.171 |
| NC(=O)[C@@H]1[C@H]2C(=O)O[C@H](c3ccccc3)[C@H](c3ccccc3)N2[C@H](c2ccc(OCCO)cc2)[C@@]12C(=O)Nc1ccc(C#CCCO)cc12 | 0.398 | 0.165 | 0.0122 | 0.786 | 0.472 | 1.23 | 1.22 | 1.62 (inactive) | -0.222 | -0.236 |
| C=CCNC(=O)[C@H]1[C@@H]2C(=O)O[C@@H](c3ccccc3)[C@@H](c3ccccc3)N2[C@@H](c2ccc(OCCO)cc2)[C@]12C(=O)Nc1ccc(C#CCNC(N)=O)cc12 | 0.264 | 0.311 | 0.0015 | 0.641 | 0.112 | 0.883 | 0.817 | -0.651 (inactive) | 1.28 | 0.0623 |
| COc1ccc(C#Cc2ccc3c(c2)[C@]2(C(=O)N3)[C@H](c3ccc(OCCO)cc3)N3[C@H](c4ccccc4)[C@H](c4ccccc4)OC(=O)[C@H]3[C@@H]2C(=O)N2CCc3cc(OC)c(OC)cc3C2)cc1 | -0.253 | 0.447 | -0.0746 | 0.862 | 1.2 | 1.78 | 1.16 | 1.14 (inactive) | 0.0959 | -0.623 |
| C=C(C)[C@@H]1CC=C(C(O)C2C=CC3C(=O)N(c4ccccc4)C(=O)C3N2Nc2ccc(C#N)cc2)CC1 (stereo not given in full) | -0.266 | -0.278 | 0.169 | 0.783 | 1.65 | 1.81 | 1.33 | -1.74 (inactive) | 1.53 | -0.112 |
| CC(C)C(=C=CC[C@@H](O)c1cccc(OCCO)c1)C[C@@H](O)c1ccccn1 | -0.437 | -0.0934 | -0.147 | 0.815 | -0.553 | -0.253 | 0.125 | 1.35 (inactive) | -0.0246 | -0.137 |
| C=CCN1C(=O)[C@]2(O[C@H](CCO)[C@@H]([Si](C)(C)c3ccc(OC)cc3)[C@@H]2C)c2cc(N3C(=O)COc4ccccc43)ccc21 | 0.174 | -0.142 | -0.0597 | 0.606 | 0.248 | 0.966 | 0.698 | -0.998 (inactive) | -0.0347 | -0.297 |
| CC=CC(O)C1C=CC2C(=O)NC(=O)C2N1Nc1ccccn1 (stereo not given) | -0.293 | 0.205 | -0.151 | 0.204 | 1.03 | 0.934 | 1.24 | 0.571 (inactive) | 0.128 | -0.0618 |
| COc1ccc(C(=O)Nc2cccc(CN3C(=O)[C@]4(O[C@H](CCn5cc([C@H](O)c6ccccc6)nn5)[C@@H]([Si](C)(C)c5ccc(OC)cc5)[C@@H]4C)c4ccccc43)c2)cc1 | 0.243 | -0.505 | -0.0709 | 0.266 | -0.122 | 1.04 | 0.933 | -0.454 (inactive) | 0.0644 | -0.0618 |
| Cc1ccccc1C(O)C1C=CC2C(=O)NC(=O)C2N1Nc1ccc(Cl)cc1Cl (stereo not given) | 0.51 | 0.328 | 0.0342 | 0.5 | 1.48 | 1.73 | 1.04 | 0.0623 (inactive) | 0.504 | -0.283 |
| COc1ccc([Si](C)(C)[C@H]2[C@H](CCO)O[C@@]3(C(=O)N(Cc4ccccc4)c4ccc(N5C(=O)c6ccccc6Oc6ccccc65)cc43)[C@@H]2C)cc1 | 0.342 | -0.393 | -0.0591 | 0.606 | -0.0653 | 0.777 | 0.79 | -1.55 (inactive) | -0.0173 | -0.169 |
| [N-]=[N+]=NCc1ccccc1[C@@H]1OC(c2ccc(OCCCO)cc2)=N[C@]1(Cc1ccccc1N=[N+]=[N-])C(=O)N1CCCCC1 | -0.0244 | 1.17 | -0.0599 | 0.227 | 1.55 | 1.16 | 1.23 | -0.878 (inactive) | 0.882 | 0.38 |
| C=CCC(OC(C)=O)[C@@H]1[C@@H](N(Cc2ccc(-c3cccc(C(F)(F)F)c3)o2)C(=O)c2cccc3ccccc23)c2cc(OCCCO)ccc2N1C(=O)Cc1ccc(OC)cc1 (stereo not given in full) | -0.238 | -0.125 | -0.143 | -0.0597 | -0.386 | 0.0701 | -0.398 | 0.317 (inactive) | 0.378 | -0.179 |
| COCCOC(=O)N1C(=O)[C@@]2(c3ccccc31)[C@H](c1ccccc1OCCO)N1[C@H](c3ccccc3)[C@H](c3ccccc3)OC(=O)[C@H]1[C@@H]2C(N)=O | -0.299 | 0.692 | -0.0015 | 0.725 | 1.23 | 0.133 | 1.3 | -2.08 (inactive) | 0.971 | -0.0645 |
| CCOC(=O)C[C@H]1[C@H](OC(=O)c2ccccc2-c2ccccc2)[C@@H](NC(=O)c2ccc3ccccc3n2)c2cc(OCCCO)ccc2N1C(=O)c1ccccc1 | -0.384 | 0.491 | -0.0752 | 0.331 | 0.417 | 0.288 | 0.666 | -0.764 (inactive) | 0.377 | 0.0401 |
